For some of these results: Potency and affinity values are given separately.
What was measured:
Design in all cases: scale not given: direction of the effect not stated beside the values
[1] = target: Protein translocase subunit SecA (Escherichia coli (strain K12)) (UniProt P10408); assay: Assay to Identify E. coli SecA ATPase Inhibitors; type: functional; details: 30 µM
[2] = target: T1, Ubiquitin-activating enzyme e1, putative (Leishmania donovani (strain BPK282A1)) (UniProt E9BSI1); assay: Leishmania donovani Ubiquitin Activating Enzyme (LdE1); type: functional; details: 30 µM
T1 sequence (whole entry): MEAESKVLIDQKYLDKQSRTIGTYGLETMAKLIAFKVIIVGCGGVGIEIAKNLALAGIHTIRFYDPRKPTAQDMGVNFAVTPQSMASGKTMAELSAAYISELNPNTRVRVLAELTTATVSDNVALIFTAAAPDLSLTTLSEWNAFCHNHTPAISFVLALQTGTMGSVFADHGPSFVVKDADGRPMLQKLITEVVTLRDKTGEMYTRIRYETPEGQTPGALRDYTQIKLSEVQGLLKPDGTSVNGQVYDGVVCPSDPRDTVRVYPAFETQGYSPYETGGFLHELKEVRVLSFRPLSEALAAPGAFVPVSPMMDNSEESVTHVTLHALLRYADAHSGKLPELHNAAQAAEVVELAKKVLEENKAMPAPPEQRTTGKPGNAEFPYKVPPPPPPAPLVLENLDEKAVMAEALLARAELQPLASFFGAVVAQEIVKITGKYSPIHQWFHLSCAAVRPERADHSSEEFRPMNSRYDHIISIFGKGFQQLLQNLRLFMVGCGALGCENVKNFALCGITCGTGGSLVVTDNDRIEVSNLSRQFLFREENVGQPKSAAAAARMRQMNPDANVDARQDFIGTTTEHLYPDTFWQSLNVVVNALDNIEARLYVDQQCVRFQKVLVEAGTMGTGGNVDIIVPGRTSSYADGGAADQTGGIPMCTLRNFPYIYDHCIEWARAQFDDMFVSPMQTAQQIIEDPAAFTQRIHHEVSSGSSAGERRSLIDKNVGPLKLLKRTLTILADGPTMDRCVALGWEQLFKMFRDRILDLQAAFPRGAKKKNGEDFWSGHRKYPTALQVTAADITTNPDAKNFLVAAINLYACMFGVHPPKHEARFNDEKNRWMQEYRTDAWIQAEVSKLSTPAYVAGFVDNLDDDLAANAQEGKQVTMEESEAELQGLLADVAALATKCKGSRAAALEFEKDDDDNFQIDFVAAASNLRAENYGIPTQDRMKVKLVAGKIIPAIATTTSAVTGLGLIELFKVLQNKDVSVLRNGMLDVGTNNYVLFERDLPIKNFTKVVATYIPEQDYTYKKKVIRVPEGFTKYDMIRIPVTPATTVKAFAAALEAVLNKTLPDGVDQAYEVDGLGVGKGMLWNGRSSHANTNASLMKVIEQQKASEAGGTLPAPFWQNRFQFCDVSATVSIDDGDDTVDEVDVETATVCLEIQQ

[3] = target: AMP-activated protein kinase, AMPK (Homo sapiens) (UniProt P54646+O43741+P54619+Q9UGJ0+Q9Y478+Q13131+Q9UGI9); assay: AMP-dependent Kinase enzyme assay. An in vitro enzyme assay that detects ADP turnover that is directly proportional to AMPK activity. This uses naive AMPK that is activated during the assay with MK-8722; type: functional; details: 30 µM
[4] = target: Sialic acid-binding Ig-like lectin 9 (Homo sapiens) (UniProt Q9Y336); assay: Hs-Siglec9 ALPHAscreen SOP 20170721; details: 10 µM
Sequence of Sialic acid-binding Ig-like lectin 9 (Homo sapiens) (Q9Y336 whole entry): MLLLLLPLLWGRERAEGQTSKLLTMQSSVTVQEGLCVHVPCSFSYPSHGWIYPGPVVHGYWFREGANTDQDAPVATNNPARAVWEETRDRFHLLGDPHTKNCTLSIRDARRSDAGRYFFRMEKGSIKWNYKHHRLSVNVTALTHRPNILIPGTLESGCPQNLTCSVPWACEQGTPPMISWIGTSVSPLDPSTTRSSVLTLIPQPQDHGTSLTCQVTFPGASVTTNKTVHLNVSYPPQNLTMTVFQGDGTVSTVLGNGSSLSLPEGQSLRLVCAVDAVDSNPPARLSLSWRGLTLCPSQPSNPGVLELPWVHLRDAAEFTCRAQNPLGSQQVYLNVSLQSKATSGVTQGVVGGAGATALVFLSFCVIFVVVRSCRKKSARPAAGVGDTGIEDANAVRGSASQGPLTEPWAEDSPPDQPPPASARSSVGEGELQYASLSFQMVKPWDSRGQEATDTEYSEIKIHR

[5] = test system: Trypanosoma cruzi; assay: Trypanosoma cruzi phosphomannomutase and mannose-1-phosphate guanylyltransferase assay; type: functional; details: 10 µM
[6] = target: T2, Arginase-2, mitochondrial (Homo sapiens) (UniProt P78540); assay: in vitro enzyme assay to detect the production of urea directly proportional to the activity of Arginase II; type: functional; details: 33.3 µM; also: in the data most compounds retested in dose-response had high values
T2 sequence (whole entry): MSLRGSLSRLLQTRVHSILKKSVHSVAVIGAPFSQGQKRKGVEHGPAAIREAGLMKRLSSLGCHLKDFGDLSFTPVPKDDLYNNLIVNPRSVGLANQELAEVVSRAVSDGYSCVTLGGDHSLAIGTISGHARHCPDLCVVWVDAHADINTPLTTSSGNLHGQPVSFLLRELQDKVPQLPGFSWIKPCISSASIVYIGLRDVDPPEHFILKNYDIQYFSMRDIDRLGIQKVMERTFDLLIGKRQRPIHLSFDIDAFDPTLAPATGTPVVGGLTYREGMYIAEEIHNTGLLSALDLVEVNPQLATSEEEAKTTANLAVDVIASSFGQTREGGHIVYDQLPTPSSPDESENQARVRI

[7] = target: T3, Proteasome subunit beta (Trypanosoma cruzi) (UniProt O96673); assay: Trypanosoma cruzi proteasome chymotrypsin-like activity (TcProtChymo) assay.; also: in the data most compounds retested in dose-response had high values; type: functional; details: 9.37 µM
T3 sequence (whole entry): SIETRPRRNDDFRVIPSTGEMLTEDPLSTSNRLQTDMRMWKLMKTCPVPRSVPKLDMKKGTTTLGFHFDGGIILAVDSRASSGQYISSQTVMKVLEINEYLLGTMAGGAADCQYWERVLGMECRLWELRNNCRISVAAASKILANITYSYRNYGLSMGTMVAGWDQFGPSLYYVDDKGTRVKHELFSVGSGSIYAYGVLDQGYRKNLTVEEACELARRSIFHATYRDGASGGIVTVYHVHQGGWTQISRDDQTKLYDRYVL

[8] = organism: Homo sapiens; assay: To identify inhibition of the IFN signalling (Jak-Stat) pathway via expression of an eGFP reporter gene under the control of an IFN-stimulated response element (ISRE) containing MxA promoter.; type: functional; details: 30 µM
[9] = target: T4, Tyrosyl-tRNA synthetase, putative (Trypanosoma cruzi (strain CL Brener)) (UniProt Q4DSP6); assay: Trypanosoma cruzi tyrosyl tRNA synthetase (TcYRS) _High Tyrosine SOP; type: functional; details: 30 µM; also: in the data most compounds retested in dose-response had high values
T4 sequence (whole entry): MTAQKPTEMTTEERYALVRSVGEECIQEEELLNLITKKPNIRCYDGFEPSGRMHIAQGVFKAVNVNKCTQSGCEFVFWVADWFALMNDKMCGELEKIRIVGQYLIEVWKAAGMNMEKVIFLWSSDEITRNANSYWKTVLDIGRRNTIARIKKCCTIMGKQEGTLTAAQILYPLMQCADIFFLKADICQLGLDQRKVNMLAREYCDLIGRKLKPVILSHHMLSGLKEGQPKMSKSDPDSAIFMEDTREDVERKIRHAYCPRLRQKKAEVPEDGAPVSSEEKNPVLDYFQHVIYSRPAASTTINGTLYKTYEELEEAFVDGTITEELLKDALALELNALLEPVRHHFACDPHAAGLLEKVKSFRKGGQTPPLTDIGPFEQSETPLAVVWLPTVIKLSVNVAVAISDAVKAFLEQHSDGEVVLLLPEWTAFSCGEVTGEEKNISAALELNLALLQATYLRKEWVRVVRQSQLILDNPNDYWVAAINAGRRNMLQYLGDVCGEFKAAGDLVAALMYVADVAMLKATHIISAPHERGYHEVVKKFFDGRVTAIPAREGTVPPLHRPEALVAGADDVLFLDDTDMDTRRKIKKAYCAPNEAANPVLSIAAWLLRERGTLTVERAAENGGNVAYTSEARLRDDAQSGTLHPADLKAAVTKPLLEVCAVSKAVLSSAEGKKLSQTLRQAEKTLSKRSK

[10] = target: T4, Tyrosyl-tRNA synthetase, putative (Trypanosoma cruzi (strain CL Brener)); assay: Trypanosoma cruzi tyrosyl tRNA synthetase (TcYRS) SOP; type: functional; details: 30 µM
[11] = target: Chromo domain-containing protein 1 (Saccharomyces cerevisiae (strain ATCC 204508 / S288c) (Baker's yeast)) (UniProt P32657); assay: ScCHD-1 Enzyme Inhibition Assay; type: functional; details: 30 µM; also: in the data most compounds retested in dose-response had high values
Sequence of Chromo domain-containing protein 1 (Saccharomyces cerevisiae (strain ATCC 204508 / S288c) (Baker's yeast)) (P32657 whole entry, the tested form may be a part): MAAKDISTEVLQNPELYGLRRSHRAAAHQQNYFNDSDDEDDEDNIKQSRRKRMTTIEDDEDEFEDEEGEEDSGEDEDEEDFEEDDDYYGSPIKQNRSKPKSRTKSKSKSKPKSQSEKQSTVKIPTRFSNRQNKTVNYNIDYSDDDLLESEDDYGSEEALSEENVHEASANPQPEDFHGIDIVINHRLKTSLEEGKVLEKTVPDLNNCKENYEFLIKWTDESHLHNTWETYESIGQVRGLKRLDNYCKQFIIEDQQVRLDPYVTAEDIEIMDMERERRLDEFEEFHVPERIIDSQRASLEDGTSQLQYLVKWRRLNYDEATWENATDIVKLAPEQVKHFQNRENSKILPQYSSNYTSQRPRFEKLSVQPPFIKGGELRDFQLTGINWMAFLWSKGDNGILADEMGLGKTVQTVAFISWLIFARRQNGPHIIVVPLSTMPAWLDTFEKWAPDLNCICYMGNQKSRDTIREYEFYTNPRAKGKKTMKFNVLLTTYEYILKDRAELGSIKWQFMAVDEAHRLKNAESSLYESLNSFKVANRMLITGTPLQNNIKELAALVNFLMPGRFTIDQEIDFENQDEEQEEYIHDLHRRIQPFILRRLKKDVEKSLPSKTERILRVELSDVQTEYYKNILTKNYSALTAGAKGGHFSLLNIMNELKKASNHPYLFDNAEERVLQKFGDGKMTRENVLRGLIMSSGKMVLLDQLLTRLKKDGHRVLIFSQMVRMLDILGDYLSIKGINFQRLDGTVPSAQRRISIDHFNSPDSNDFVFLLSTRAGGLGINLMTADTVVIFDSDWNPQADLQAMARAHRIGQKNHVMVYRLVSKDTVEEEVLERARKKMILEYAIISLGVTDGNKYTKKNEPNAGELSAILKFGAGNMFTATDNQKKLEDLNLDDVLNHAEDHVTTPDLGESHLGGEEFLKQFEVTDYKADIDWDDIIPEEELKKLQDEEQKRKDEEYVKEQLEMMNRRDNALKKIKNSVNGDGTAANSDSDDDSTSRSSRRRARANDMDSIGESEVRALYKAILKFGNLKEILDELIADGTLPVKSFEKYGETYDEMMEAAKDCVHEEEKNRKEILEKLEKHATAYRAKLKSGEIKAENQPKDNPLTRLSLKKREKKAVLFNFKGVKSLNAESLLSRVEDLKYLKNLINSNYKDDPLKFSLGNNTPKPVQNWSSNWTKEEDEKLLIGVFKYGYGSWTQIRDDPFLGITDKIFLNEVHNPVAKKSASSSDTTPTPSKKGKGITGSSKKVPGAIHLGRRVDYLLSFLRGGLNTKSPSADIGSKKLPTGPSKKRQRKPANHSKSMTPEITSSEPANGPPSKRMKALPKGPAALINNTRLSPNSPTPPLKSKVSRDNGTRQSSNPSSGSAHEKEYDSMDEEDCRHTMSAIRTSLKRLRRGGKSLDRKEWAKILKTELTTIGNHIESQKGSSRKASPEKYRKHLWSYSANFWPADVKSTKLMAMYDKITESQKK

Sequence of Protein translocase subunit SecA (Escherichia coli (strain K12)) (P10408 whole entry): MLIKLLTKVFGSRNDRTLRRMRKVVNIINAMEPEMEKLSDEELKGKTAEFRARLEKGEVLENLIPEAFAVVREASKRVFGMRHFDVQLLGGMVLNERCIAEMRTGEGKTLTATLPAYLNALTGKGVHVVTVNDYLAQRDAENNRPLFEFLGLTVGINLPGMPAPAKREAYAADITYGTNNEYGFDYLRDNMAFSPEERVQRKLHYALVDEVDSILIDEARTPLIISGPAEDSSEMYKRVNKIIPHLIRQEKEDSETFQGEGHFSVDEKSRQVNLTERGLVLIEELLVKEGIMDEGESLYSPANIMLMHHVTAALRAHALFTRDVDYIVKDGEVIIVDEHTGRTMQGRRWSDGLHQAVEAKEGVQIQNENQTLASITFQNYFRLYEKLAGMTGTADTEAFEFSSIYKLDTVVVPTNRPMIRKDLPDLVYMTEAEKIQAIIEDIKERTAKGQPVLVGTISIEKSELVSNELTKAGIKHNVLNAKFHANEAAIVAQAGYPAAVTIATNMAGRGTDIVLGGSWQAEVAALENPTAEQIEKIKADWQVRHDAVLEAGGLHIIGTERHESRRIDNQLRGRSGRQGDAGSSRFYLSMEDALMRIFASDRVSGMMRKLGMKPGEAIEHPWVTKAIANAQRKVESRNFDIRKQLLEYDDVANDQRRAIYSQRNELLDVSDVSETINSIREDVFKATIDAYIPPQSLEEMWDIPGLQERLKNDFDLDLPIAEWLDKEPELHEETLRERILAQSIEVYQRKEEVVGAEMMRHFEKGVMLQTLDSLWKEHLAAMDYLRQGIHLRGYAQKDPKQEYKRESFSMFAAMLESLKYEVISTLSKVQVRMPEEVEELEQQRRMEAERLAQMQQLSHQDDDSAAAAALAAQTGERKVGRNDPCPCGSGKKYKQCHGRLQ

In the case of `CCc1n[nH]c(C2CN(C(=O)c3cc4c(s3)CCCC4)CCO2)n1` (stereo not given), the Percent Effect [1] is reported as -1.02%, the Percent Effect [2] is reported as 20.2% and the Percent Effect [3] is reported as 0.0672%. It also gave a Percent Effect [4] of -4.74%, a Percent Effect [5] of -6.33% and a Percent Effect [6] of -0.76%. For the same molecule, the Percent Effect [7] was 6.96%, the Percent Effect [8] was 30.5% and the Percent Effect [9] was 1.48%. It also gave a Percent Effect [10] of 8.86% and a Percent Effect [11] of -5.65%.

`COc1cccc(C(=O)Nc2cc(CC(C)C)nn2C)c1` was tested, and the Percent Effect [1] was -4.81%, the Percent Effect [2] was -5.2% and the Percent Effect [3] was -7.56%. For the same molecule, the Percent Effect [4] was 6.82%, the Percent Effect [5] was 6.74% and the Percent Effect [6] was -6.41%. It also gave a Percent Effect [7] of 3.04%, a Percent Effect [8] of 11% and a Percent Effect [9] of 4.85%. For the same molecule, the Percent Effect [10] was 14.6% and the Percent Effect [11] was -5.36%.

`CC(NC(=O)NCCNc1cnccn1)c1cccs1` (stereo not given) gave a Percent Effect [1] of -1.5%, a Percent Effect [2] of 23.4% and a Percent Effect [3] of 1.73%. For the same molecule, the Percent Effect [4] was 3.58%, the Percent Effect [5] was 2.81% and the Percent Effect [6] was 2.49%. For the same molecule, the Percent Effect [7] was 3.21%, the Percent Effect [8] was -20.8% and the Percent Effect [9] was 8.74%. For the same molecule, the Percent Effect [10] was 24.4% and the Percent Effect [11] was -11.5%.

`CCn1cnnc1CNC(=O)N1CCC(Cc2cccnc2)CC1` showed a Percent Effect [1] of -2.15%, a Percent Effect [2] of -2.6% and a Percent Effect [3] of -0.131%. The Percent Effect [4] was 1.86%, the Percent Effect [5] was -4.41% and the Percent Effect [6] was 1.47%. For the same molecule, the Percent Effect [7] was 0.0808%, the Percent Effect [8] was 7.54% and the Percent Effect [9] was -1.91%. It also gave a Percent Effect [10] of -4.71% and a Percent Effect [11] of 8.62%.

In the case of `CN(Cc1ccc(F)cc1)C(=O)Cn1nc(-c2ccc(F)cc2)oc1=O`, the Percent Effect [1] is reported as -0.937%, the Percent Effect [2] is reported as 2.63% and the Percent Effect [3] is reported as 0.873%. The Percent Effect [4] was -13.2%, the Percent Effect [5] was -7.3% and the Percent Effect [6] was 11.8%. For the same molecule, the Percent Effect [7] was 15.4%, the Percent Effect [8] was 14.9% and the Percent Effect [9] was -7.45%. It also gave a Percent Effect [10] of -2.6% and a Percent Effect [11] of -7.96%.

Source: ChEMBL document CHEMBL3988442, “University of Dundee, Small-Polar-MMV Screening Library” (2021)
